Columns and labels:
Test in all cases: log2 ratio of Biotin-Ahx-Ub-VS probe labelling (fragment/DMSO); higher = less target engagement (more negative = stronger competition), active = hit call of the paper (q ≤ 0.05, log2 ratio ≤ -1)
Settings in all cases: compound concentration: 200 uM; treatment time: 3 h
[1] = target: USP34 (UniProt Q70CQ2)
In short: (§1)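 HEK293T lysate, 495 µg per sample in Tris/CHAPS/IGEPAL buffer with protease inhibitors, was treated in triplicate with fragment at 200 µM or vehicle for 3 h and then with Biotin-Ahx-Ub-VS at 0.5 µM final for 1 h. Labelled DUBs were NeutrAvidin-enriched, digested with LysC and trypsin, and run by diaPASEF LC-MS/MS. Spectronaut label-free quantities were global-median-normalised, and values are average log2 fragment/vehicle ratios by unpaired t-test on proteins with ≥2 unique peptides.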

[2] = target: T1, USP36 (UniProt Q9P275)
T1 sequence (whole entry): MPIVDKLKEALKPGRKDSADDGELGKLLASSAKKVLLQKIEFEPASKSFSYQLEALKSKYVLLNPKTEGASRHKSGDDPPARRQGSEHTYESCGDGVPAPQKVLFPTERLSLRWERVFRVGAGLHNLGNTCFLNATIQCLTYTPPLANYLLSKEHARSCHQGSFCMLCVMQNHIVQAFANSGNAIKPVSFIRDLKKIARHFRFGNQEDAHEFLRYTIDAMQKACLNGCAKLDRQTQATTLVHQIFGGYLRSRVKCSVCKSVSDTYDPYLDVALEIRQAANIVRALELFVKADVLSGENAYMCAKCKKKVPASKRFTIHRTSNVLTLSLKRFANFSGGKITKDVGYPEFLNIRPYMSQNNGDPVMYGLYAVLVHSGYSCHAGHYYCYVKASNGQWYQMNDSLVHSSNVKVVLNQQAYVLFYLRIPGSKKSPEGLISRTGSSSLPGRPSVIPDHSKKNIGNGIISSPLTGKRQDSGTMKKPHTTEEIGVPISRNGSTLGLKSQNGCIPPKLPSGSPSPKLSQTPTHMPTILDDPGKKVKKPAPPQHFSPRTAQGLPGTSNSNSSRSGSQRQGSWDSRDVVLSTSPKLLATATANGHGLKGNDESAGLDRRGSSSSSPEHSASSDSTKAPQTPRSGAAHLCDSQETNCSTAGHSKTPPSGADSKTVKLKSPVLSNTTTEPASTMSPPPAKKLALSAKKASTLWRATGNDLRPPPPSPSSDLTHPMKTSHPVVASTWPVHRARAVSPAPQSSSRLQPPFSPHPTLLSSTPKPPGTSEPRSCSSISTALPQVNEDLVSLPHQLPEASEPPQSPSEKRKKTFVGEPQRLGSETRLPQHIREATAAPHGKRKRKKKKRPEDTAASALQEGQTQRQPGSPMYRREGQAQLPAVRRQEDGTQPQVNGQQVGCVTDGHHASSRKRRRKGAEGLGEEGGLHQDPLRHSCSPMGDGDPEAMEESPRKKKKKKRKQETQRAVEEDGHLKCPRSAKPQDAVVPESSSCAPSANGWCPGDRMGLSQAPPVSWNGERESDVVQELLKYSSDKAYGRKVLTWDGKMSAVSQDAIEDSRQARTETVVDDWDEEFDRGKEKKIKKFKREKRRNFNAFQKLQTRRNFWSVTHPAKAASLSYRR
In short: as §1

[3] = target: T2, USP38 (UniProt Q8NB14)
T2 sequence (whole entry): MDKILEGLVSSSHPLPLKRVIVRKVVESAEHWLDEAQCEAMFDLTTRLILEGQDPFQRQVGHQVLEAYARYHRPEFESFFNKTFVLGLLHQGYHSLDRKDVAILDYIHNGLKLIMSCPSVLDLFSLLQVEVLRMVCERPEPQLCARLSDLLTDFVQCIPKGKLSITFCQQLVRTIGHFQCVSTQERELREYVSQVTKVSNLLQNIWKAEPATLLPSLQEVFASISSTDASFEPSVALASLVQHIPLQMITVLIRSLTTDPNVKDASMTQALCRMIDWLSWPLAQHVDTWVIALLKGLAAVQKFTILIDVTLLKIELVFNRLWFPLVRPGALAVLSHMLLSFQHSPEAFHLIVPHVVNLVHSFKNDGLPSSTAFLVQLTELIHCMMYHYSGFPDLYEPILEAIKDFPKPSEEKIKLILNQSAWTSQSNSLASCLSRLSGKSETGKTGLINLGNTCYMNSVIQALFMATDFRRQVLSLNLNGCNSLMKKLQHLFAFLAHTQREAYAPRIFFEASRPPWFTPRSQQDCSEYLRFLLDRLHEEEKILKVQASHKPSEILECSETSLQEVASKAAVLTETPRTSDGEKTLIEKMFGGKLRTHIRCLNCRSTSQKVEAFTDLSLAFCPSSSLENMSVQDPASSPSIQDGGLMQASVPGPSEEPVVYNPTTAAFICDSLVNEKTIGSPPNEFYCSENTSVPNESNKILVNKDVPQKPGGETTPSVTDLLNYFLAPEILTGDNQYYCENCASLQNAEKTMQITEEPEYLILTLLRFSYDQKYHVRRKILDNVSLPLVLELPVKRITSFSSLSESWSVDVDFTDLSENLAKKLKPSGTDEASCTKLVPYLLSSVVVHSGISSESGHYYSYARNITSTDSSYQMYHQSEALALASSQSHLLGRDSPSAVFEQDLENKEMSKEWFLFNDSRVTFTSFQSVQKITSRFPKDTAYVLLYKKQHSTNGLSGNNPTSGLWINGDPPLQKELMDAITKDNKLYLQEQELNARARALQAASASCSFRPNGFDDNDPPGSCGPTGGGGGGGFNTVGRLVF
In short: as §1

[4] = target: T3, USP39 (UniProt Q53GS9)
T3 sequence (whole entry): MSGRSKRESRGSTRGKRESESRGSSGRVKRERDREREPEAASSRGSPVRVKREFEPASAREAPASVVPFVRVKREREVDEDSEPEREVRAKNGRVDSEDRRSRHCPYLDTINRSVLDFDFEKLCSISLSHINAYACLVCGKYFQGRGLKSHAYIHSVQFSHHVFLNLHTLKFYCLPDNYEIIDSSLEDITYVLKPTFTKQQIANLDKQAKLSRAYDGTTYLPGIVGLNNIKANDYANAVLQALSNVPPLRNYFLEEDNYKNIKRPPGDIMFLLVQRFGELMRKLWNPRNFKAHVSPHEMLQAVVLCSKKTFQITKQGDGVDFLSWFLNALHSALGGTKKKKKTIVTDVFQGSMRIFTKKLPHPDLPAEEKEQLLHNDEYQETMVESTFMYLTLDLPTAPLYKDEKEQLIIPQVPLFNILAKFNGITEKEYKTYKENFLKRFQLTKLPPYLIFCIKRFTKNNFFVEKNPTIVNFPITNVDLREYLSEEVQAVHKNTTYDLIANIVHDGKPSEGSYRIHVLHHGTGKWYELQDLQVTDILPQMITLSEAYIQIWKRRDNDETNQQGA
In short: as §1

[5] = target: T4, USP4 (UniProt Q13107)
T4 sequence (whole entry): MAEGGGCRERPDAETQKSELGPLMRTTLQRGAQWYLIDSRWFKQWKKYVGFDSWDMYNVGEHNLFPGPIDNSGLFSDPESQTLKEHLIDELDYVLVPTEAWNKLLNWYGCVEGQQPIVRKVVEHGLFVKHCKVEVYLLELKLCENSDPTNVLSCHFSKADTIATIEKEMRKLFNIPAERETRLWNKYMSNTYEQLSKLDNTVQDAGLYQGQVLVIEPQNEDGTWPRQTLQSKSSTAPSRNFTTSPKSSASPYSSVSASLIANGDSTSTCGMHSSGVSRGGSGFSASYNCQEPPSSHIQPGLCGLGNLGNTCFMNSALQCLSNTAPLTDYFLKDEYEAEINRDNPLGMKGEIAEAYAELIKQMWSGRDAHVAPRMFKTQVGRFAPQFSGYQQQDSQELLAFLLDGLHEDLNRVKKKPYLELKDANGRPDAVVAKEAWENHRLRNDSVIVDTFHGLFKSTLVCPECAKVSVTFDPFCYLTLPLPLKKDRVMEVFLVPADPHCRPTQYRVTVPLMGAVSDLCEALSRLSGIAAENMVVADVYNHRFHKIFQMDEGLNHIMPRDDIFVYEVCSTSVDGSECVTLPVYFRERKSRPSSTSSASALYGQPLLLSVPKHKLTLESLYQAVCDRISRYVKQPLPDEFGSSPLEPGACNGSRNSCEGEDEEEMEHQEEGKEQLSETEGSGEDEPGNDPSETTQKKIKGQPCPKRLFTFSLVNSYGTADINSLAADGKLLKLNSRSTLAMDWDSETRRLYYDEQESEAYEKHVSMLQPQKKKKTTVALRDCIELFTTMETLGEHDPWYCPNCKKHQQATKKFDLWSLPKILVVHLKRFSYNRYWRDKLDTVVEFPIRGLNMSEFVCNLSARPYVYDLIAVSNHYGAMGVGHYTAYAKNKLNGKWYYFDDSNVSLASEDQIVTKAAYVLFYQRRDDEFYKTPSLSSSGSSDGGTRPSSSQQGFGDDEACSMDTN
In short: as §1

Measured: log2 ratio of Biotin-Ahx-Ub-VS probe labelling

Chain of USP34 (Q70CQ2 whole entry, the tested form may be a part): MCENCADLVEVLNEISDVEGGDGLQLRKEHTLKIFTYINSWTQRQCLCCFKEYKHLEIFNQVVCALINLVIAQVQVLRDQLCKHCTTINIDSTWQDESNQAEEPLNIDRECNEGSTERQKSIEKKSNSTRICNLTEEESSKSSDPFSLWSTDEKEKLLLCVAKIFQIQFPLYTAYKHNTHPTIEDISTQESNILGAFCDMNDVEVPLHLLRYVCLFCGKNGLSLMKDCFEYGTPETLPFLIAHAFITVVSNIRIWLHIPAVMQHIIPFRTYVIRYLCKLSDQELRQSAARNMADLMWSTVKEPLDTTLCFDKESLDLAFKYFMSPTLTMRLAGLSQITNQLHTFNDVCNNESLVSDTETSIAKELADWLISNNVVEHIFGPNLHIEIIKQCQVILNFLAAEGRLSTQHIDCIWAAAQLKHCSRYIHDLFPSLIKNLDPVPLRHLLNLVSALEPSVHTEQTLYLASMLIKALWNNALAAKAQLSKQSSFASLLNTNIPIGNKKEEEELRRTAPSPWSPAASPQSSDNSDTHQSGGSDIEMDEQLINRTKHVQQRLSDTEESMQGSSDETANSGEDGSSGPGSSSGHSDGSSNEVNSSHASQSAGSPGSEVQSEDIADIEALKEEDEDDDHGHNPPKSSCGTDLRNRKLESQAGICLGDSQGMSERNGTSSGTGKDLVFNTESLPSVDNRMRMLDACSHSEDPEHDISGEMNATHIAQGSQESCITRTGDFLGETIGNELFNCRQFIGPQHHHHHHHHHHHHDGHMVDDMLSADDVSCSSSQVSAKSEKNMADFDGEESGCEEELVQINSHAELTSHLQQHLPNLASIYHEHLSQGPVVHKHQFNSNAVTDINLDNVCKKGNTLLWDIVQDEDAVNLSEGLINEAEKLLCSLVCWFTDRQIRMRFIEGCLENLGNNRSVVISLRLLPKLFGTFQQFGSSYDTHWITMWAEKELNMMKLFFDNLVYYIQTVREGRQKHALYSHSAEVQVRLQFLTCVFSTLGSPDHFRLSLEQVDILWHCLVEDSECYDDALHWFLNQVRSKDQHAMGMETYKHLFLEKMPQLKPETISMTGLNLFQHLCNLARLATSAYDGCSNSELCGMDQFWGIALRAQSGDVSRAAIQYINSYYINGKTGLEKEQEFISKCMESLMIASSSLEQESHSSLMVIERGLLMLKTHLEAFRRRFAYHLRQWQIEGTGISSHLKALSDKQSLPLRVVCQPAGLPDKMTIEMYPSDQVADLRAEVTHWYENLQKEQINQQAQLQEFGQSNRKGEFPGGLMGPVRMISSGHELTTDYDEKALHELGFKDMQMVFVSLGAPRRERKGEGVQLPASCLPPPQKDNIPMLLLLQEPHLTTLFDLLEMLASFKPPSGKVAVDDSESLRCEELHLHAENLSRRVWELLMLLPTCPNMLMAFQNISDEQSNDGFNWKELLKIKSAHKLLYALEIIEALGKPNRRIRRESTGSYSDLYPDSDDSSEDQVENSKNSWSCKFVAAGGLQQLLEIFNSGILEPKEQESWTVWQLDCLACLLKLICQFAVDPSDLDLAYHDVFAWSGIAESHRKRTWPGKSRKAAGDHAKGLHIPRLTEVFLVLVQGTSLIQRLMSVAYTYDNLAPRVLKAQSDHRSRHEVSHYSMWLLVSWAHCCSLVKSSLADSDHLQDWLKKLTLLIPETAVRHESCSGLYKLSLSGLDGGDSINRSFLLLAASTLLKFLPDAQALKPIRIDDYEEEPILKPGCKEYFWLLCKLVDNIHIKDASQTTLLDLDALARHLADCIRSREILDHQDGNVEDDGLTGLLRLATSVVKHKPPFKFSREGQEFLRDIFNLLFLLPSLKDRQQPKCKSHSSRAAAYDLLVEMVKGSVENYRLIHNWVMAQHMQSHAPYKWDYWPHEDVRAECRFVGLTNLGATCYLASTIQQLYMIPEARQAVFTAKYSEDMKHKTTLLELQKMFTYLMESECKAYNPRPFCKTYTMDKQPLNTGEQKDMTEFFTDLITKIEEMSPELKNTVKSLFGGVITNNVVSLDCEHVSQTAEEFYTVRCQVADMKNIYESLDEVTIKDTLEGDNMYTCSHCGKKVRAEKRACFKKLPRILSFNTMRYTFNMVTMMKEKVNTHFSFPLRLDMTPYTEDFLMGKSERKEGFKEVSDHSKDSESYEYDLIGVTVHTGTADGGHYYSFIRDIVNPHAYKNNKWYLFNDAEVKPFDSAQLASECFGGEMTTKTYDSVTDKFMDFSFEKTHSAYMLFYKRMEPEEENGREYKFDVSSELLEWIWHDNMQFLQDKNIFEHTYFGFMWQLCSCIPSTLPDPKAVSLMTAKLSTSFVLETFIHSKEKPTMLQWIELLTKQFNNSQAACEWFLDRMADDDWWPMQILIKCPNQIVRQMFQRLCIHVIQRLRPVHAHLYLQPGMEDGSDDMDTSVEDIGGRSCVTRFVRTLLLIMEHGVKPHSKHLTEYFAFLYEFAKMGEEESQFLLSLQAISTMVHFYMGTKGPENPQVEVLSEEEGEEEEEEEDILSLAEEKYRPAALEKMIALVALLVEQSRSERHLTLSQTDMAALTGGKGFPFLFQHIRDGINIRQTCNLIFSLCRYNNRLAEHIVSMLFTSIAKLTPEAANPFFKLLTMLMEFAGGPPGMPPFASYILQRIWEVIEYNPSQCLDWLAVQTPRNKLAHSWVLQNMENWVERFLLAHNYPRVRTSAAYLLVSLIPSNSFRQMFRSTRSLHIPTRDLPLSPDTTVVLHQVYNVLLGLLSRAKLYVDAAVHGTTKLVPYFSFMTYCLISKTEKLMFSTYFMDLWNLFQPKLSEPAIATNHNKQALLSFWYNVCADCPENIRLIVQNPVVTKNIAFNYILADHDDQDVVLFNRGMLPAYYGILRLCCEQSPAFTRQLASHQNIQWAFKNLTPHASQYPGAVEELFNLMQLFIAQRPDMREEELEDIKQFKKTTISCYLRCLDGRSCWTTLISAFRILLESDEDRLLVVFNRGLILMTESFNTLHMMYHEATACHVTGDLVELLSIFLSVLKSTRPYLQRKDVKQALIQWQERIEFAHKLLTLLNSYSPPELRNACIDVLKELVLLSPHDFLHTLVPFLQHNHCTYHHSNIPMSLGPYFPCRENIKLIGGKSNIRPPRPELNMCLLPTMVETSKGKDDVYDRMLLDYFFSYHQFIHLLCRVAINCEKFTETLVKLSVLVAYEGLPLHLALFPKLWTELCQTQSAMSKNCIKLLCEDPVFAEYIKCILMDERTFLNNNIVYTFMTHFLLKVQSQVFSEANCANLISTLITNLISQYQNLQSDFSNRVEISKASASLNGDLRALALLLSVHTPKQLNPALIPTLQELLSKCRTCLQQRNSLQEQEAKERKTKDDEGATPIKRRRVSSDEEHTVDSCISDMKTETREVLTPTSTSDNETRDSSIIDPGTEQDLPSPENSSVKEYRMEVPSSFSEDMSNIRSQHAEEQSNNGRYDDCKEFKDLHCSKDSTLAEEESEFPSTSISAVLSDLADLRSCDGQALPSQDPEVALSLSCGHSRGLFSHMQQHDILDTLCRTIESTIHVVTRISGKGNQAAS

O=C(CCl)N1CCC(c2nc3ccccc3o2)CC1
inactive: [1] -0.0485 | [2] -0.24 | [3] -0.183 | [4] 0.016 | [5] -0.231

Source: the supplement of paper PMC11732987, “Enantioselective OTUD7B fragment discovery through chemoproteomics screening and high-throughput optimisation” (Communications Chemistry, 2025)
